From PubChem BioAssay
USP1-UAF1 inh = blocks the human USP1/UAF1 deubiquitinase complex | O94782 | recombinant USP1/UAF1, Ub-Rhodamine cleavage fluorescence | Potency, µM (top dose mostly 57.1 µM), inactives show top-dose activity change, negative = inhibition, usual class: inhibitors | hit rate 0.23% among 390,000; note: potency is the fitted concentration of half-maximal effect; nearly all actives have a fitted effect of over 60% in size
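High-throughput fluorogenic screen: 1nM USP1/UAF1 complex, Ub-Rho substrate 150nM final, 50mM HEPES pH 7.8 with 0.5mM EDTA, 0.1 mg/ml BSA, 1mM TCEP and 0.01% Tween-20.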
GALK inhibitor = galactokinase (human) inhibition. P51570. Purified GALK, Kinase-Glo residual ATP luminescence. Potency, µM (titrated, usually from 57.5 µM), without a hit: top-dose activity change, negative = inhibition, hits mostly inhibitors. hit rate 0.007% among 270,000; note: potency is the fitted concentration of half-maximal effect
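GALK at 5 nM final was combined with compound, 35 uM ATP and 100 uM galactose in HEPES pH8.0 with MgCl2 and DTT. The reaction ran one hour at room temperature before luminescent ATP detection.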
VDR inh = inhibitors of human vitamin D receptor; P11473; VDR-SRC2-3 peptide fluorescence polarization, 2 h; Potency, µM, for inactives: max response, negative = inhibition, actives largely listed as inhibitors; hit rate 0.93% among 400,000; AID 504847; note: potency is the fitted concentration of half-maximal effect
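Measured by FP: displacement of SRC2-3 coactivator peptide from VDR by library compounds, following a two-hour ambient incubation.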
USP2a block = USP2a (human) protease inhibition | O75604 | USP2 core, Ub-CHOP2 coupled fluorogenic reporter, 485/531 | Potency, µM (highest dose often 38.3 µM), inactives show top-dose activity change, negative = inhibition, most hits filed as inhibitors | hit rate 0.01% among 330,000 | AID 463254;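 note: potency is the fitted concentration of half-maximal effect; plate controls were DMSO wells for no effect and full inhibition by NEM control for full effect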
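Deubiquitinase activity read as fluorescence (485/531 nm) after Ub-CHOP2 cleavage activates the enterokinase reporter on its substrate; USP2 core 10nM, Ub-CHOP2 and substrate 25nM each, 30min compound preincubation then 60min RT; data normalized to NEM, curves fitted.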
FBPA coupling cs = counter-screen for Giardia aldolase inhibitors: coupling enzyme system; coupling enzyme system counterscreen, AmpLite Red fluorescence; activity change, negative = inhibition, % at 58.2 µM, hits read low; hit rate 0.67% among 290,000; in the data active = activity change below about -30%
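Counterscreen of the coupled detection system alone, without aldolase: glyceraldehyde-3-phosphate coupling enzymes plus AmpLite Red readout. Compounds at 57.5 uM final, 10 min RT preincubation, 20 min RT reaction, fluorescence 525/598 nm.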
PLK1 PBD inh = inhibitors of human PLK1 polo-box domain binding; P53350; Plk1 PBD binding of FITC phosphopeptide, fluorescence polarization; Potency, µM, inactives show max response, negative = inhibition, usual class: inhibitors; hit rate 2.8% among 360,000; AID 720504; note: potency is the fitted concentration of half-maximal effect; series mostly up to about 57 µM; nearly all actives have a fitted effect of over 65% in size
Target sequence (P53350 whole entry, looked up, the tested form may be a part): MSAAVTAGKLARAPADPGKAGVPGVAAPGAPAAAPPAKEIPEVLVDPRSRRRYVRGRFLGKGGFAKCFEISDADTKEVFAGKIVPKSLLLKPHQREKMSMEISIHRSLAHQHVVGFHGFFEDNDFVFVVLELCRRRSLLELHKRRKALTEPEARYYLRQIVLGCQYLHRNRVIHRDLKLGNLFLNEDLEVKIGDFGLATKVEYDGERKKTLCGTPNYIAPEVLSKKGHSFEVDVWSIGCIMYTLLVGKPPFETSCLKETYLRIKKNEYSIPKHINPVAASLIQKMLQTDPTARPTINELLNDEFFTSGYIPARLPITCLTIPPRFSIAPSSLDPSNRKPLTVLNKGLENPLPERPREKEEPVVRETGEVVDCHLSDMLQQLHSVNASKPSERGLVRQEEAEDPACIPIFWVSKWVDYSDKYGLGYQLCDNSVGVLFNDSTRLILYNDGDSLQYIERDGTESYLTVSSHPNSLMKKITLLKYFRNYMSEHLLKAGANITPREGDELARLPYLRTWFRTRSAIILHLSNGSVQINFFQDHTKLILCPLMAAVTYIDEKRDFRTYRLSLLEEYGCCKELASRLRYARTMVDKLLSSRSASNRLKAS
Active calls of the source: *; ? = inconclusive; · = not tested or not shown. Compounds with a hit are over-represented: about 3.2% of the library has one in this group of screens. Unless noted, calls come from the whole dose curve; as a rule, active = well fitted curve in the direction sought with a large enough effect; inconclusive = small, poorly fitted or top-dose-only effect, or another doubt; inactive = no such curve, though single readings can be large; an effect the other way counts as inactive or inconclusive. Unless noted, % is set by controls: 0 for no effect and ±100 for the full control effect.

SMILES	USP1-UAF1 inh	GALK inhibitor	VDR inh	USP2a block	FBPA coupling cs	PLK1 PBD inh
COc1cc(C2C(C(=O)Nc3ccc(Cl)cc3)=C(C)Nc3nc(SC)nn32)cc(OC)c1OC (stereo unspecified)	-9%	·	-6%	·	·	·
COc1ccc(N(Cc2cc3cc(OC)ccc3[nH]c2=O)C(=O)c2cccc(Cl)c2)cc1	-22%	·	8%	·	·	·
CCOC(=O)c1sc(=S)n(-c2cc(F)ccc2F)c1N	-15%	-2%	-3%	1%	-2	?
O=C(O)CCC(=O)NNC(=O)c1ccc([N+](=O)[O-])cc1	-18%	0%	?	2%	0	24µM*
N#C/C(=C\c1ccc(O)c([N+](=O)[O-])c1)c1nc2ccccc2s1	?	-9%	?	-1%	8	24µM*
Cc1ccc(/C=N/n2c(C)nnc2C)o1	-22%	·	?	1%	0	21µM*
O=C(O)c1ccc(-c2nc(-c3ccc(Cl)c(Cl)c3)cs2)cc1	-23%	-5%	-1%	4%	1	27µM*
COc1cc([N+](=O)[O-])cc(/C=N/NC(=O)C(C)Nc2cccc3ccccc23)c1O (stereo unspecified)	?	0%	-4%	-14%	-28	-16%
O=C(COC(=O)c1ccccc1F)Nc1ccc(S(=O)(=O)N2CCOCC2)cc1	-9%	·	5%	-1%	·	-1%
CC(NC(=O)Cc1ccc(NC(=O)N2CCCCc3ccccc32)cc1)c1ccccc1 (stereo unspecified)	-21%	·	9%	·	·	·
Cc1nnc(N2CCc3ccccc3C2)[nH]c1=O	-18%	3%	-17%	2%	1	30µM*
Cc1cc2cc(CNS(=O)(=O)N(C)C)ccc2[nH]1	-13%	0%	-11%	-4%	-36*	-2%
CC(=O)Nc1ccc2nc(SCC(=O)NCCOc3ccccc3)sc2c1	-14%	0%	?	3%	3	3.4µM*
COc1ccc(NC(=O)C2CSC3c4ccccc4C(=O)N23)cc1 (stereo unspecified)	-2%	-3%	-2%	1%	4	-9%
COc1ccc(-c2cc(C(=O)N3CCc4ccccc4C3)no2)cc1	-12%	0%	-16%	0%	-2	-12%
O=C1/C(=C/c2ccncc2)Oc2cc(OS(=O)(=O)c3ccccc3)ccc21	-21%	-8%	?	1%	-2	-22%
CCC(O)(CC)C(=O)N/N=C/c1cc(Br)cc(Br)c1O	-9%	6%	4%	0%	0	-2%
CC(C)NC(=O)Nc1cccc2c1O[C@H](CN(C)S(=O)(=O)c1ccc(F)cc1)[C@@H](C)CN([C@H](C)CO)C2=O	-5%	·	?	2%	·	19µM*
CC(C)NC(=O)N1CCC(n2nccc2NC(=O)CCOc2ccccc2)CC1	-19%	-3%	118%	-1%	·	-8%
CCC(=O)N/N=C/c1ccc(-c2ccc([N+](=O)[O-])cc2)o1	-18%	6%	-12%	1%	3	-1%
COc1cc(OC)c(C2C(C(=O)O)c3ccccc3C(=O)N2C)cc1OC (stereo unspecified)	-12%	·	6%	-1%	-40*	-5%
CCCCNC1=CC(=O)C(NCCCC)=CC1=O	-14%	·	?	·	·	-18%
COc1ccc2c(c1OC)C(=O)N1N=C(c3ccc(-c4ccccc4)cc3)CC21 (stereo unspecified)	-6%	1%	-9%	3%	-2	-8%
Cc1ccc(-c2nn(-c3ccccc3)cc2/C=C2\SC(=S)N(CC(=O)O)C2=O)cc1	-17%	?	?	2%	8	30µM*
Cc1ccc(S(=O)(=O)/N=S(/c2ccccc2)C(C)C)cc1 (stereo unspecified)	-13%	·	-20%	-3%	1	11µM*
SMILES	USP1-UAF1 inh	GALK inhibitor	VDR inh	USP2a block	FBPA coupling cs	PLK1 PBD inh
CCOC(=O)COc1ccccc1/C=C1\NC(=O)NC1=O	-25%	-2%	5%	5%	3	-4%
Cc1cc2cc(CNC(=O)c3ccc(Br)o3)ccc2n1C	-13%	2%	79µM*	0%	-24	-18%
O=C(O)C1=CC(=C(c2ccc(O)c(C(=O)O)c2)c2ccc(O)c(C(=O)O)c2)C=CC1=O	·	·	8.9µM*	1.1µM*	4	·
Cc1cc(C)c(S(=O)(=O)C(C)C)c(=O)[nH]1	-7%	0%	4%	9%	2	24µM*
COc1ccccc1N(C)S(=O)(=O)c1ccc(C(=O)Nc2nnc(C)s2)cc1	-3%	·	8%	0%	·	0%
CC(=O)c1cc(C(C)=O)c(C)nc1C	-13%	5%	12%	1%	0	-6%
c1ccc(Cn2c(SCc3nc4ccccc4s3)nnc2-c2ccco2)cc1	2%	-1%	-24%	-1%	-1	21µM*
CSc1ccc(CN2CCC2(C)C(=O)NC2CCc3ccccc32)cc1 (stereo unspecified)	·	·	·	·	·	-8%
Nc1cc(N)nc(SCC(=O)Nc2ccccc2)n1	-7%	-2%	6%	0%	-2	-2%
COc1ccc2ccccc2c1C1NC(=O)c2ccccc2N1 (stereo unspecified)	-7%	·	-19%	·	·	-9%
O=C(CCl)N1c2ccccc2Oc2ccc3ccccc3c21	22µM*	·	20µM*	·	·	8.4µM*
O=C(CCc1ccccc1)NCCc1ccc(F)cc1	-20%	-6%	-2%	3%	3	3%
N#CCC(=O)Nc1ccc(C(=O)OCC(=O)c2ccc3c(c2)OCCO3)cc1	-17%	-2%	-24%	-4%	1	12µM*
Cc1ccccc1C1CC(=O)Oc2cc(O)ccc21 (stereo unspecified)	?	·	-7%	?	-3	17µM*
CC(=O)N(c1cccc(C)c1)C1SC(=O)N(c2ccccc2)C1=O (stereo unspecified)	-10%	1%	11%	2%	1	24µM*
Cc1c(C#N)c2ccccc2n1CC(=O)N1CCCc2ccccc21	-4%	0%	-5%	0%	-2	-16%
N#CC1=C(N)SC(N)=C(C#N)C1c1cccc(O)c1	?	-2%	-21%	4%	-32*	-5%
O=C(/C(=C/c1cccnc1)n1ccnc1)c1ccc(Cl)cc1Cl	-13%	-3%	50µM*	-2%	0	?
CCNc1nc(NCC)nc(OCCOC(C)=O)n1	4%	-1%	16%	2%	0	-11%
